# Most compounds without a hit are left out; they make up all but 8.9% or so of the library.
# KB-V1 cytotox: KB-V1 MDR subline cytotoxicity; KB-V1 MDR cells viability, CellTiter-Glo, 72 h; Potency, µM (highest dose often 46.1 µM), actives largely listed as cytotoxic; 400,000 tested, 3.4% active; also: potency is read from the fitted curve at half-maximal effect; % is scaled to controls: 0 for no effect and ±100 for the full control effect; nearly all actives have a fitted effect of over 60% in size
#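 Drug-selected KB-V1 cells, grown in DMEM lacking phenol red with 10% FBS, receive compound titrations; after three days at 37 degrees C, surviving cell ATP is quantified by CellTiter-Glo luminescence and responses normalized and curve-fitted.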
# DRD3 antagonist: blocks the human D3 dopamine receptor; P35462; D3R cells, DiscoveRx beta-arrestin luminescence, antagonist mode; stronger effect = lower value; max response, negative = inhibition, %; 360,000 tested, 2.5% active; AID 652054; in the data active = max response below about -50%; inconclusive = no clear call, values can overlap the other calls; also: % is scaled to controls: 0 for no effect and ±100 for the full control effect
# Target sequence (P35462 whole entry, looked up): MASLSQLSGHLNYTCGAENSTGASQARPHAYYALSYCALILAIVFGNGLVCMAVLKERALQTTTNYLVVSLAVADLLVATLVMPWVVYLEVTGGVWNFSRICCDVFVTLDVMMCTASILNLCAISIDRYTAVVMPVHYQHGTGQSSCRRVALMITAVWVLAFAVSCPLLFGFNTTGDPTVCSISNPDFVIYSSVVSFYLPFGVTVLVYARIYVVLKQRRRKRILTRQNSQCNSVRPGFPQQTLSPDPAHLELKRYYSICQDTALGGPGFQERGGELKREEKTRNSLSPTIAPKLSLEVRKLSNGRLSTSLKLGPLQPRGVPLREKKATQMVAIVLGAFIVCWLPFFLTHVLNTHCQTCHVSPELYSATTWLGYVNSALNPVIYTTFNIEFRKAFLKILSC
#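 Cells plated overnight at 1500 cells/well, then exposed to library compounds with dopamine controls for 90 minutes at 37 degrees C. DiscoveRx reagent added for 30–60 minutes at room temperature; luminescence read, quantitative HTS format.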
# SW480 rereplic: inducers of DNA re-replication in SW480 colon cancer cells | 340,000 tested, 1.8% active | AID 624297 | SW480 DNA re-replication, Hoechst DNA content imaging, 48 h | Potency, µM (highest dose often 46.1 µM), without a hit: at the top dose re-replication activation, most hits filed as activators; also: potency is read from the fitted curve at half-maximal effect; % of control where 0% means no effect; nearly all actives have a fitted effect of over 55% in size
#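 Cells (250 per well) received 23 nL compound or DMSO by pin tool and were kept 48 hr at 37 C, 5% CO2. Nuclei were then stained with Hoechst for 40 min and scanned for DNA content.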
# MCF10A rereplic: DNA re-replication induction in MCF 10a cells; AID 624296; 350,000 tested, 2.9% active; MCF 10A DNA re-replication, Hoechst nuclear intensity, 48 h; Potency, µM (series often up to 46.1 µM), for inactives: top-dose activity, positive = re-replication, most hits filed as activators; also: potency is read from the fitted curve at half-maximal effect; % of control where 0% means no effect; nearly all actives have a fitted effect of over 50% in size
# DRD3 agonist: D3 dopamine receptor (human) agonism | 410,000 tested, 0.58% active | D3R DiscoveRx beta-arrestin cells, luminescence, 90 min | P35462 | max activation, %; in the data active = max activation above about 30%; also: 0% is about no effect
#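 Agonist mode: compounds and dopamine controls were applied to plated cells for 90 min at 37 degrees C after an overnight attachment at 1500 cells/well. Luminescent read-out followed 30 - 60 minutes at room temperature with DiscoveRx detection reagent.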
# KB-3-1 cytotox: kills parental KB-3-1 adenocarcinoma cells. KB-3-1 viability, CellTiter-Glo ATP luminescence, 72 h. Potency, µM (top dose mostly 46.1 µM), most hits filed as cytotoxic. 400,000 tested, 1.4% active. AID 1347075; also: potency is read from the fitted curve at half-maximal effect; % is scaled to controls: 0 for no effect and ±100 for the full control effect; nearly all actives have a fitted effect of over 60% in size
#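 Parental KB-3-1 adenocarcinoma cells in phenol-red-free DMEM with 10% FBS were pin-treated with compounds at several concentrations, incubated 72 h at 37 °C, and viability read by CellTiter-Glo luminescence; concentration-effect curves were fitted after normalization.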
# Numbers without * were called inactive; i = inactive; ? = inconclusive; / = not tested or not shown; [ ] = another dose, or the depositor's remark. Unless noted, calls follow the shape of the dose curve; as a rule, active = well fitted curve in the direction sought with a large enough effect; inconclusive = small, poorly fitted or top-dose-only effect, or another doubt; inactive = no such curve, though single readings can be large; an effect the other way counts as inactive or inconclusive.
SMILES,KB-V1 cytotox,DRD3 antagonist,SW480 rereplic,MCF10A rereplic,DRD3 agonist,KB-3-1 cytotox
Cc1ccc(S(=O)(=O)N2CCOCC2)cc1NC(=O)CNCc1ccc(Cl)cc1Cl,i,7,1%,10%,0,i
COc1ccc(CNC(=O)Cn2c(=O)cc(-c3ccccc3)c3c(C)nn(C)c32)cc1,i,/,/,/,2,i
C[C@@H]1CN([C@@H](C)CO)C(=O)c2cc(C#Cc3ccccc3)cnc2O[C@@H]1CN(C)Cc1ccccn1,i,-19,/,/,-4,i
COc1ccccc1/C=N/NC(=O)c1cc2c(OC)c(OC)ccc2[nH]1,?,16,?,?,-6,?
Cn1c(SCC(=O)Nc2nccs2)nnc1C12CC3CC(CC(C3)C1)C2,21µM*,21,-1%,5%,-1,i
c1ccc(-c2ccc(-c3nc(-c4cccnc4)no3)cc2)cc1,16µM*,46,-8%,17%,28,i
CC(C)(CO)NC(=O)c1ccc2nc(Cc3cccc(Cl)c3)oc2c1,i,1,-2%,1%,9,i
OC[C@H]1O[C@@H](n2cnc3c(=S)nc[nH]c32)[C@H](O)[C@@H]1O,/,/,/,/,-24,/
CC(=O)c1cccc(NC(=O)Cn2cc(C(=O)c3cccc(Cl)c3)c(=O)c3ccc(C)nc32)c1,i,/,/,/,1,i
COc1ccccc1OCCCn1c(=O)sc2ccccc21,15µM*,17,-1%,15%,-24,i
CC1CC(=O)NN=C1c1ccc(NCCO)c([N+](=O)[O-])c1 (centres undefined),0.13µM*,-14,-2%,-1%,-10,i
CCOc1cc(-c2cn(S(=O)(=O)c3cccc4nsnc34)nc2N)cc(OCC)c1OCC,i,3,-3%,-3%,-6,i
CCOc1ccc2[nH]c(=O)c(CN(Cc3ccco3)C(=O)c3ccc(Br)cc3)cc2c1,23µM*,81,?,16µM*,1,?
COc1ccc(OC)c(NCc2cccn2-c2nnc(N3CCCCC3)s2)c1,?,/,/,/,-3,?
CC(C)CCNC(=O)CN(C(=O)Cn1nnc(-c2ccccc2F)n1)c1cccc2c1CCCC2,i,9,-8%,-1%,-4,i
O=C(NC1CCCCC1)c1cc2nc(-c3ccco3)cc(C(F)(F)F)n2n1,?,37,15%,-3%,-8,i
Cc1ccc(C(C)C)c(OCCSc2nc3ccccc3n2CC(O)CO)c1 (centres undefined),i,/,/,/,0,i
COC(=O)c1cc2sccc2n1CC(=O)Nc1ccc(OC)c(OC)c1,i,/,/,/,5,i
C=CCSSSCC=C,/,/,5%,0%,-8,/
COc1ccc(N/C=C/C(=O)c2cc(OC)c(OC)c(OC)c2)cc1,?,-12,5.8µM*,5.2µM*,0,3.7µM*
O=C(c1cccc([N+](=O)[O-])c1)N1c2nc(-c3ccco3)nn2C2(CCCCC2)[C@@H]2CCCC[C@@H]21,/,/,/,/,4,/
COC(=O)c1ccc(Cn2c(SCc3ccccc3)nc3ccncc32)cc1,i,/,/,/,0,i
COc1ccc(N2CCN(C(=O)Cc3nn(C)c(=O)c4ccccc34)CC2)cc1,15µM*,8,-9%,-12%,5,i
CN(CC(=O)O)c1ccc(/C=C/c2ccnc3ccccc23)cc1,?,/,/,/,/,i
CCCCC/C=C\C/C=C\CCCCCCCC(=O)NC(C)c1ccccc1 (centres undefined),/,/,/,/,0,/
SMILES,KB-V1 cytotox,DRD3 antagonist,SW480 rereplic,MCF10A rereplic,DRD3 agonist,KB-3-1 cytotox
Clc1ccc(COn2nnc3ccccc32)c(Cl)c1,i,-10,5%,23µM*,-1,i
O=C1c2ccccc2C(=O)c2c(O)c(O)cc(O)c21,i,-67*,0%,11%,-92,i
O=C(c1cccc(F)c1)N1CCN(Cc2c[nH]c3ccccc23)CC1,i,-8,-4%,0%,-14,i
COc1cccc(CNC(=O)c2cc(C)nc3c2c(C)nn3-c2ccc(C)cc2)c1,i,/,/,/,37*,i
O=C(NCCc1ccccc1)C(=O)NCCC1CCCCN1S(=O)(=O)c1cccs1 (centres undefined),2.3µM*,1,3%,13%,-1,i
O=C(NCC1CCCO1)c1cccc(S(=O)(=O)N(Cc2ccccc2)c2ccccc2)c1 (centres undefined),8.2µM*,-15,-4%,20%,-5,i
Cc1ccc(S(=O)(=O)Nc2ccc3nc(C)oc3c2)cc1,2.9µM*,6,0%,10%,-6,?
CCn1ncc(C2=NOC(C(=O)NCc3ccc(Cl)cc3)C2)c1C (centres undefined),4.6µM*,13,3.7µM*,?,5,2.3µM*
Cc1cccc(N2CCN(C(=O)c3cc(S(=O)(=O)N4CCOCC4)cn3C)CC2)c1C,i,15,-2%,?,5,i
COc1ccc(C(=O)Nc2ccc3oc(-c4cc(Cl)ccc4Cl)nc3c2)cc1Br,i,/,/,/,-7,i
O=C(c1cccc(F)c1)N1CCc2ccccc21,i,9,1%,0.18µM*,4,i
CC1(C(=O)Nc2cccc(Oc3ccccc3)c2)Cc2c(-c3ccc4c(c3)OCO4)ccnc2O1 (centres undefined),5.8µM*,9,/,/,-8,4.6µM*
CCn1nc(C)c(Br)c1-c1nc(-c2ccc(C)cc2)no1,i,39,-2%,1%,35*,i
NS(=O)(=O)c1ccc(CCNC(=O)Cn2c(=O)c3cccn3c3ccc(F)cc32)cc1,/,/,/,/,-1,/
COc1ccc(C(=O)NCC(c2cccnc2)N2CCc3ccccc3C2)cc1 (centres undefined),?,/,/,/,-6,i
COc1ccc(NC(=O)c2c(C)oc3ccc(O)c(CN4CCC(C)CC4)c23)cc1Cl,i,/,/,/,-4,i
COc1ccccc1CNC(=O)C(Cc1c[nH]c2ccccc12)NC(=O)OCc1ccccc1 (centres undefined),18µM*,27,2%,18%,2,?
CS(=O)(=O)N(CC(=O)NCCc1ccccc1)C1CCCCC1,23µM*,?,-5%,1%,-27,i
CCOc1ccccc1N1CCN(CC(=O)NC(C)c2ccccc2)CC1 (centres undefined),i,-89*,-6%,-2%,-22,i
Cc1ccc(NC(=O)c2oc3ccccc3c2NC(=O)c2ccc(F)c(F)c2)cc1,i,/,/,/,2,i
CC(C)(C)OC(=O)C[C@@H]1C/C=C\C[C@@H](CC(=O)N(CCO)Cc2ccccc2)C(=O)NCCOC1=O,i,-123*,-22%,17%,-27,i
Nc1nc2n(n1)C(c1cccs1)CC(c1ccccc1)N2 (centres undefined),i,-64*,-1%[9.22 µM],5%,2,i

# Screens from PubChem.
